This is a sample that favours compounds with a hit; in the whole collection about 21% have one here.
HCV inh – inhibitors of hepatitis C virus infection; 340,000 tested, 3.4% active; Huh7.5.1 HCVcc-Cre infection, luciferase reporter, 44 h; Potency, µM (series often up to 41.8 µM), for the others: top-dose activity change, negative = inhibition, actives largely listed as inhibitors; note: potency is the fitted concentration of half-maximal effect; % is set by controls: 0 for no effect and ±100 for the full control effect
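Seed cells (1,000/well) for 4 h; treat with compound and infect with HCVcc-Cre, moi about 0.5. Incubate 44 h, then detect luciferase activity.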
Pf growth 96h – inhibits malaria parasite growth, 96 h. P. falciparum luciferase reporter growth, 96 h. Potency, µM (doses to about 28.7 µM), for inactives: at the highest dose activity change, negative = inhibition, actives largely listed as inhibitors. 320,000 tested, 6.9% active; note: potency is the fitted concentration of half-maximal effect; % is set by controls: 0 for no effect and ±100 for the full control effect
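Infected RBCs, 2% Hct / 0.05% parasitemia final; luciferase-reporter P. falciparum; cpd 96 h, 37 C, 5% CO2; luciferase detection reagent; luminescence.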
Shiga toxin inh – inhibitors of Shiga toxin in Vero cells; 290,000 tested, 9.2% active; inhibition, % at 38.7 µM; Vero cells, Shiga toxin protein synthesis inhibition reporter; AID 2315; in the data active = inhibition mostly above about 28%, no sharp cut-off; inactive = mostly below about 43%; note: 0% is about no effect
Cycloheximide cs – counter-screen hit for Shiga toxin inhibitors, cycloheximide; cell reporter, cycloheximide protein synthesis inhibition counterscreen; max response, %; 300,000 tested, 12% active; in the data active = max response mostly above about 13%, no sharp cut-off; inactive = mostly below about 14%; note: read at 38.3 µM for the half of the compounds with a filed dose; 0% is about no effect
HCMV antiviral – human cytomegalovirus inhibition; HFF cells, HCMV-luciferase reporter, 72 h; stronger effect = lower value; activity change, negative = inhibition, % at 57.5 µM; 410,000 tested, 4.5% active; AID 1259415; in the data active = activity change below about -60%; inconclusive = no clear call, values can overlap the other calls; inactive = above about -39%; note: % is set by controls: 0 for no effect and ±100 for the full control effect
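Compounds were evaluated in HFFs infected with an HCMV luciferase reporter virus (MOI 1 PFU/cell). Luciferase in lysates collected 72 h post infection served as the replication measure.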
Pf growth 48h – P. falciparum growth inhibition at 48 hours (one generation); 310,000 tested, 5.9% active; P. falciparum luciferase growth in erythrocytes, 48 h; Potency, µM (titrated, usually from 28.7 µM), without a hit: at the top dose activity change, negative = inhibition, actives largely listed as inhibitors; note: potency is the fitted concentration of half-maximal effect; % is set by controls: 0 for no effect and ±100 for the full control effect
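Here the parasites carry a stable luciferase gene and grow inside erythrocytes in Albumax-based RPMI medium with compound for one erythrocytic cycle. Activity is scored as loss of luminescent signal.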
The depositor's hits bear a star; ? = inconclusive; · = not tested or not shown; ! = not confirmed by another sample; [ ] = another dose, or the depositor's remark. Unless noted, calls come from the whole dose curve; as a rule, active = well fitted inhibition curve with a large enough effect; inconclusive = small, poorly fitted or top-dose-only effect, or another doubt; inactive = no such curve, though single readings can be large or run the other way.

SMILES	HCV inh	Pf growth 96h	Shiga toxin inh	Cycloheximide cs	HCMV antiviral	Pf growth 48h
O=C(CN1C(=O)c2cccc3cccc1c23)Nc1ccccc1C(=O)NCc1ccco1	-26%	·	·	·	-61*	·
CCOc1ccc(NC(=O)c2c(NCc3ccc(C)o3)sc3c2CCCCC3)cc1	·	·	·	·	-6	·
COC(=O)c1ccccc1S(=O)(=O)N1CCC(C(=O)OCc2ccc([N+](=O)[O-])cc2)CC1	0%[8.37 µM]	14%	·	·	17	2%
CN1CCN(c2ccc(Cl)cc2NC(=O)c2ccc([N+](=O)[O-])cc2)CC1	-8%	?	-10	-4	-6	?
C#CCN(C[C@H]1[C@H](OC(=O)Nc2c(C)noc2C)[C@H](OC(=O)Nc2c(C)noc2C)CN(C(=O)OC(C)C)N1C(=O)OC(C)C)S(=O)(=O)c1ccc(C)cc1	·	·	·	·	-25	·
COc1ccccc1C1N=C(c2ccccc2C)NO1 (configuration not stated)	2%	216%	123*	44*	15	89%
COc1ccc2c(c1)C(=O)N1[C@H]3c4cc(Br)ccc4OC[C@@H]3[C@H](c3ccccc3)[C@]1(C)C(=O)N2	?	12µM*	·	·	·	?
Cc1ccc(O)c(NC(=O)CCCC(=O)O)c1	18%	·	15	-3	?	9%
C=CCc1ccc(O)c(-c2cc(CC=C)ccc2O)c1	-6%	3.7µM*	-6	-9	-11	?
COc1ccc2cc(CCNC(=O)c3cc4ccccc4o3)c(=O)[nH]c2c1	?	1.5µM*	36	-2	50	37%
CSCCC(=O)N1CCN(CC(=O)N2CCCC2)CC1	12%	21%	-7	-6	13	13%
CCOC(=O)c1ccccc1NC1c2ccccc2C(=O)N1C1CCN(C(=O)OCC)CC1 (configuration not stated)	?	?	-3	7	-14	1.7µM*
COc1cccc(NC(=O)CSC2=Nc3ccccc3C3=NC(CC(=O)NCCc4ccccc4)C(=O)N23)c1 (configuration not stated)	·	·	·	·	19	·
O=C(COC(=O)c1ccccc1Br)Nc1ccc(F)cc1	-12%	12%	98*	36*	-12	30%
COc1cc(CN2CCC(n3nccc3NC(=O)c3ccccc3OC)CC2)ccc1F	-4%	0%	36	22	-2	?
Cc1ccc(NC(=O)CSc2nnnn2C)cc1S(=O)(=O)N(C)C	-20%	9%	31	17*	22	-20%
CC(C)CN(C(=O)COC(=O)c1c2c(nc3ccccc13)CCC2)c1c(N)n(Cc2ccccc2)c(=O)[nH]c1=O	?	6.6µM*	-3	-2	·	8.3µM*
COCCNC(=O)[C@@]1(C)C=C[C@@H](Cc2ccccc2)N1C(=O)c1ccccc1	9%	-15%	28*	21*	52	?
Cc1nc(N)sc1-c1csc(Nc2cc(N(C)C)ccc2Cl)n1	·	·	·	·	-12	·
COc1ccc(OC)c(NC(=O)c2csc(Cl)c2OC)c1	?	21%	14	21*	127	27%
Cc1ccc(N2CC(C(=O)Nc3ccc(Br)cc3)CC2=O)cc1 (configuration not stated)	·	·	·	·	-10	·
Cc1cccc(Cn2c(-c3ccc[nH]c3=O)nc3ccccc32)c1	10%	5%	3	2	?	12%
O=C(O)CC1SC(=Nc2cccc(C(F)(F)F)c2)NC1=O (configuration not stated)	-3%	2.9µM*	-11	-2	5	·
O=C(NCC1CCCO1)c1ccc(Br)s1 (configuration not stated)	15%	19%	39	8	1	18%
O=C(NCc1cccc(F)c1)Nc1nnc([C@@H]2C[C@H](O)[C@@H](CO)O2)s1	·	·	·	·	-3	·
CC(=O)c1ccccc1NC(=O)COc1ccc(N(C)S(=O)(=O)c2ccc(C)c(C)c2)cc1	?	12µM*	·	·	21	10µM*
CCN(C(=O)CSc1nc2ccccc2n1Cc1ccc(F)cc1Cl)c1ccccc1	·	·	·	·	-12	·
O=c1oc2cc(O)ccc2cc1-c1nc(-c2ccc(Cl)c(Cl)c2)cs1	·	·	·	·	4	·
CCOc1ccc(CNC(=O)CCn2c(=O)c3cccn3c3ccc(F)cc32)cc1	·	·	·	·	-30	·
